Granule exo inh – lytic granule exocytosis inhibition | TALL-104 LAMP-1 surface exposure, flow cytometry; cells stimulated with thapsigargin and PMA | inhibition, % at 10 µM | AID 651702 | 360,000 tested, 0.66% active;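 active means inhibition above about 55%, limit read from the data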
Platelet DG rel – platelet dense granule release activity | 300,000 tested, 0.22% active | AID 1663 | human platelet-rich plasma, SFLLRN dense granule ATP release, luminescence | inhibition, %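 (compounds screened at 7.5 µM in platelet-rich plasma)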;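 active means mean replicate score, as percent of positive control, at or above 50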
Rce1 inh – yeast Ras-converting enzyme inhibition. Q03530. yeast membranes, quenched prenylated peptide cleavage fluorescence. calls only. 290,000 tested, 0.27% active. AID 2563;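 active means fall in fluorescence gain of 50% or more versus controls, with final raw signal at or below 3038400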;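 further: plate controls were neutral control wells for no effect and wells lacking membranes for full effect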
Target sequence (Q03530 whole entry, looked up): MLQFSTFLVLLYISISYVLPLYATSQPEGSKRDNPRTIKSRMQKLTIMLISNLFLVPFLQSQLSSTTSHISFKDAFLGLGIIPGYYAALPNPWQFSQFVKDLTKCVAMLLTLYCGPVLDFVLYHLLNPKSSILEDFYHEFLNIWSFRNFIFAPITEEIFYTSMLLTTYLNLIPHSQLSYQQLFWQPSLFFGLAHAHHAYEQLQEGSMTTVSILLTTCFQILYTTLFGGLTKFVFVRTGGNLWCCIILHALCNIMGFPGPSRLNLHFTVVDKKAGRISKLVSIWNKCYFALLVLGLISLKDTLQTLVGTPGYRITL
M18AAP inhibitor – blocks P. falciparum M18 aspartyl aminopeptidase. 290,000 tested, 1.2% active. inhibition, % at 7.35 µM. recombinant PfM18AAP, H-Glu-NHMec fluorogenic cleavage;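 active means inhibition above the campaign mean inhibition over all tested compounds plus 3 SD, cut at about 28% in these data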;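 further: 0% = plate median of test compound wells and 100% = 2 mM ZnCl2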
ABHD5 PLIN5 PPI – blocks binding of human ABHD5 to perilipin-5; inhibition, % at 4 µM; 360,000 tested, 0.78% active; Q00G26+Q8WTS1; AID 602281; Split G. princeps luciferase complementation, luminescence, 4 h;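 active means inhibition above the mean inhibition across every tested compound plus 3 SD, cut at about 22% in these data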;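 further: 0% = DMSO only wells and the 100% control is not disclosed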
Granule exo CP1 – lytic granule exocytosis inhibition | inhibition, % at 10 µM | 1,500 tested, 11% active | AID 651954 | shares compounds with Granule exo inh | TALL-104 cells, LAMP-1 externalization, flow cytometry; stimulated with PMA plus thapsigargin; in the data active means inhibition above about 60%;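 further: 0% = stimulated vehicle wells and 100% = unstimulated wells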
Numbers without * were called inactive; i = inactive; nt = not tested or not shown; + = active, no number. This is a sample that favours compounds with a hit; in the whole collection about 2.6% have one here.

SMILES	Granule exo inh	Platelet DG rel	Rce1 inh	M18AAP inhibitor	ABHD5 PLIN5 PPI	Granule exo CP1
CCCCC[C@H](C)N1C[C@H](COCc2ccccc2)Oc2cc(N3CC[C@@H](N(C)C)C3)ccc2S1(=O)=O	64*	nt	nt	nt	-1	42
c1ccc(CN2CCCC3(CCCN(Cc4nc(COc5ccccc5)no4)C3)C2)cc1 (stereo not given)	60*	2	i	5	-5	-4
COC(=O)c1cccc(NC(=O)CSc2nc3cccnc3n2C)c1	-1	nt	nt	6	-1	nt
O=S(=O)(Nc1nc2ccccc2nc1NCc1ccco1)c1ccc(Cl)cc1	3	-26	i	24	10	nt
Cc1ccc(S(=O)(=O)/N=C/N(C)C)cc1	2	-24	i	-9	-7	nt
Cc1cccc(N2CCN(C(=O)CCNS(=O)(=O)c3cccs3)CC2C)c1 (stereo not given)	2	7	i	1	1	nt
COc1ccccc1-c1cc(C(F)(F)F)nc(S(=O)(=O)CCCC(=O)NCc2ccc(F)cc2)n1	75*	14	+	-2	15	5
COc1ccc2oc(=N)c(-c3nnc4n3CCCCC4)cc2c1	56*	-3	i	-10	-4	-13
CCN(Cc1ccc(O)cc1)CC1CCCN(CCc2cccc(F)c2)C1 (stereo not given)	67*	-1	i	-3	-2	-13
COCCNC(=S)N(CCc1c(C)[nH]c2ccc(Cl)cc12)Cc1cccs1	104*	0	i	-2	9	5
COc1ccc(CC(CN)c2ccccc2)cc1 (stereo not given)	58*	6	i	2	-3	-8
NC(=O)c1ccc(NC(=O)c2ccc3c(c2)CCN3S(=O)(=O)c2ccccc2)cc1	72*	4	i	6	14	-1
CCc1cc2c(CN(C)Cc3ccccc3F)cc(=O)oc2cc1O	59*	0	i	9	-5	-9
COc1cccc2sc3cc(C#CC4(O)CCCCC4)ccc3c(=O)c12	1	nt	nt	nt	-2	nt
c1ccc(CNc2ccc(CNc3ncn[nH]3)cc2)cc1	0	1	i	24	-1	nt
CCn1c2ccc(C)cc2c2nnc(SCCN3CCCCC3)nc21	97*	2	i	1	-2	-3
COc1cccc(CC2(CO)CCCN(Cc3ccc(OC)c(C)c3OC)C2)c1 (stereo not given)	60*	-18	i	3	7	-10
COc1cccc(-c2cc(CC3(O)CCN(CCCc4ccccc4)CC3)on2)c1	63*	3	i	-11	-1	-11
Cc1c(CNCCCc2ccccc2)c(C(=O)O)c(C)n1Cc1ccccc1	-2	-5	i	-1	-2	nt
CCOCCc1c(O)nc(SC)[nH]c1=O	-6	5	i	4	2	nt
COc1ccc(CCNC(=O)C2CC3Cn4c(nc5cc(Cl)c(Cl)cc54)C3N2C)cc1 (stereo not given)	83*	3	i	nt	-4	-13
COc1ccc(-c2cc(NC=O)c3ncc(-c4cccc(OC)c4)n3c2)cc1	63*	nt	nt	nt	6	74*
O=C(Nc1ccccn1)C(=O)Nc1ccccn1	-3	27	i	4	-3	nt
CN(C(=O)c1cc(COc2ccc(F)cc2Cl)on1)C1CCCc2ccccc21 (stereo not given)	57*	6	i	2	-12	2
Cc1oc(-c2ccc(Cl)cc2)nc1CS(=O)CC(=O)NCCN1CCCC1 (stereo not given)	56*	-4	i	4	1	-11
SMILES	Granule exo inh	Platelet DG rel	Rce1 inh	M18AAP inhibitor	ABHD5 PLIN5 PPI	Granule exo CP1
CN(C)CCNc1nc2sc3c(c2c(=O)n1Cc1ccccc1)CCCCC3	57*	-2	i	5	16	6
CCOC(=O)c1nnn2c1nc(N(CC)CC)c1ccccc12	74*	10	i	-17	-7	-12
CCNC(=S)N1CCn2cccc2C1c1ccc(F)cc1 (stereo not given)	-2	34	i	3	-2	nt
COc1ccc(N(CC(=O)NCc2ccccc2OC)S(=O)(=O)c2ccccc2)cc1	75*	-8	i	1	1	-14
COc1ccc(/C=N/N=C/c2ccc(OC)c(OC)c2)cc1OC	1	-2	i	-4	-8	nt
CSC1=NC(C)(C)C=C(/C=C/c2ccc(Cl)cc2Cl)N1	75*	1	i	-5	17	27
CCCCCCCCC(c1nc2ccccc2[nH]1)N1CCN=C1c1cc2ccccc2[nH]1 (stereo not given)	76*	nt	nt	nt	0	45
Cc1ccc(NC2=C(Cl)C(=O)OC2OC(C)C)c(C)c1 (stereo not given)	-1	26	i	1	8	nt
COc1ccccc1-c1cn[nH]c1-c1ccc(OCc2ccccc2F)cc1O	26	-2	i	-6	-20	nt
c1coc(C2OCC3(CO2)COC(c2ccco2)OC3)c1 (stereo not given)	0	3	i	0	-4	nt
